Screening results: PubChem, Sanford-Burnham Center for Chemical Genomics
Artemis endo inh = Artemis endonuclease inhibitors, primary screen, biochemical, fluorescence intensity, FAM/BHQ-1 hairpin substrate; recombinant Artemis, quenched FAM hairpin cleavage fluorescence; inhibition, % at 10 µM; hit rate 0.78% among 30,000; AID 686954, 2013;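 active = at 10 µM dose, at least 30% inhibition, measured as corrected fluorescence normalized to stimulator and neutral control wells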
Numbers without * were called inactive. The sample as a whole holds a higher share of hits than the screen did.

SMILES	Artemis endo inh
CC(=O)OC1(c2ccccc2)CCN(C)C(C)C1C (stereo not given)	-4
CNP(=S)(NC)OCCOc1ccc(OC)cc1	-4
O=c1c2ccccc2nc(-c2cccs2)n1-c1ccccc1	3
COc1ccc(CCn2c(O)c(C=NCCCO)c(=O)[nH]c2=O)cc1OC	0
CCC12CN3CC(CC)(CN(C1)C3c1cccnc1)C2=O (stereo not given)	-1
CCCCNc1ccncc1S(=O)(=O)NC(=O)NC(C)C	-11
CCN(CC)c1ccc(N=Cc2c(O)n(-c3ccc(OC)cc3)c(=O)[nH]c2=O)cc1	-21
CN(C)CC#CCOCCOCCC#N	-5
CCn1nc(-c2cccs2)nc2c(=O)n(C)c(=O)nc1-2	71*
Cc1cc(NC(=O)COC(=O)c2c(C)nn(Cc3ccccc3Cl)c2C)no1	89*
CCOC(=O)[C@@]1(C#N)C(c2ccc(Cl)c(Cl)c2)[C@H](C(N)=O)N2C=C(C(C)=O)C=C[C@H]21 (stereo not given in full)	1
CN1CCc2nc3ccc(F)cc3c(C(N)=O)c2C1	-7
CCOC(=O)c1c(-n2c(C)cc(/C=C3/C(=O)NC(=O)N(CC)C3=O)c2C)sc2c1CCCC2	35*
CC(=O)OC1(Cc2ccccc2)CN2CCC1c1ccccc12 (stereo not given)	-2
CCOP(=O)(OCC)C(NC(=O)C(C)C)C(Cl)(Cl)Cl (stereo not given)	-1
